# Measurements published in ChEMBL document CHEMBL3988442, “University of Dundee, Small-Polar-MMV Screening Library” (2021).
# In all, about 48,000 compounds went through this assay and about 13,000 (27%) showed an effect of 50% or more. This is one part of the list.
# System: Wolbachia pipientis
# Experiment: Anti-Wolbachia Cell-Based Screen
# Type: functional
# Set-up: scale not given: in the data most compounds retested in dose-response had high values
# Settings: 5 µM
row,SMILES,Percent Effect [%]
1,CCn1cnnc1CNC(=O)NCC(C)(CC)N1CCOCC1 (stereo unspecified),-7.317
2,COCCCC1(CO)CCCN(CCc2ccccc2)C1 (stereo unspecified),-12.43
3,CC(C(N)=O)n1nc(-c2cccs2)cc(N)c1=O (stereo unspecified),54.84
4,CC(C)N(CC(=O)Nc1cccc(C#N)c1)C1CC1,-12.82
5,Cc1csc(Nc2nccnc2C2CCCN2CC(N)=O)n1 (stereo unspecified),113.4
6,Cn1cnc(S(=O)(=O)N2CC3(CCN(CC4CC4)C3)C2)c1.O=C(O)C(F)(F)F.O=C(O)C(F)(F)F,100.1
7,O=C(O)C1(n2ccc(-c3ccco3)n2)CCN(Cc2ccsc2)CC1,105.5
8,Cc1nc(C)c(C)c(N(C)CCCc2nccn2C)n1,1.22
9,CCS(=O)(=O)N1CCOC2(CCCN(c3ncc(F)cn3)C2)C1 (stereo unspecified),-5.745
10,O=C(c1ccco1)N1C[C@H]2CCCN(C(=O)c3ccsc3)[C@H]2C1,-8.905
11,CS(=O)(=O)N1CCC(C(=O)NCCNc2ncccn2)CC1,-2.901
12,COc1ncnc(N)c1CNCC(C)Oc1ccccc1Cl (stereo unspecified),-1.664
13,Cc1nccn1CCC1CCCCN1Cc1cccc(CCN)c1 (stereo unspecified),-7.51
14,Cl.O[C@@H]1CN(Cc2ccc(F)cc2)CC[C@H]1NCc1ccccn1,97.86
15,Cc1cccc(C(=O)N(C)CC(=O)N2CCCC2)c1C,11.26
16,CCCS(=O)(=O)N1CCCC1c1cccc(N(C)C)c1 (stereo unspecified),5.298
17,O=C(O)C(F)(F)F.O=C(O)C(F)(F)F.c1cnn(CCCO[C@@H]2CC[C@H]3[C@H]2OCCN3CC2CC2)c1,100.5
18,Cc1noc2nc(C3CCN(Cc4cccnc4)CC3)cc(C(F)F)c12.Cl,-9.901
19,Cc1ccn(-c2ccccc2NCc2cccnc2C)n1,-1.379
20,COCc1nc(C(=O)NS(=O)(=O)c2cc(F)ccc2F)cs1,4.131
21,c1ccc(CO[C@H]2CN(c3ncccn3)C[C@@]23CCCO3)cc1,124.5
22,CS(=O)(=O)N1C[C@H]2CCCN(Cc3cccs3)[C@H]2C1.O=C(O)C(F)(F)F,3.048

row,SMILES,Percent Effect [%]
1,Cc1cnc(NC(=O)c2ccc(-n3ncc(C#N)c3N)cc2)s1,-16.88
2,Cc1cc(C)n(CC(C)NC2CCN(Cc3cccnc3)CC2)n1 (stereo unspecified),-17.52
3,O=C(O)C(F)(F)F.c1ccc(N2CCOC3(CCCN(c4ncccn4)C3)C2)nc1 (stereo unspecified),84.77
4,Cc1nn(C)c(C)c1S(=O)(=O)NCC1(C(N)=O)CCOCC1,87.99
5,CCc1nc(C2CCCN(C(=O)c3c(C)noc3C)C2)no1 (stereo unspecified),106.3
6,O=C(NC1CCCCC1)N1CCCC1c1nnc2n1CCNC2 (stereo unspecified),105.9
7,CN1CC(c2cc(O)nc(NCc3ccccc3Cl)n2)CC1=O (stereo unspecified),83.2
8,CCCc1cc(C(=O)N[C@H](C)[C@@H](O)c2ccc(O)cc2)n(C)n1,110
9,CN(CCC(F)(F)F)C(=O)C1CCCN1C(=O)OC(C)(C)C (stereo unspecified),12.15
10,O=C(O)c1ccnc(SCc2ccccc2)c1,93.4
11,O=C(N[C@@H]1CCN(C(=O)c2cc[nH]c2)C[C@H]1O)c1ccccn1,16.73
12,Cc1nc(C2CCCN2C(=O)CCCn2cccn2)no1 (stereo unspecified),80.92
13,CCCc1nccn1-c1ccncc1,13.78
14,O=C(NCCCOc1cccnc1)c1cn(CCc2ccccc2)nn1,-0.6541
15,CC(C)Oc1ccc(CNC(=O)C2CCS(=O)(=O)C2)cn1 (stereo unspecified),23.43
16,O=C(CCN1CCNCC1)N1CCC2(CC1)c1ccccc1CC2O (stereo unspecified),4.718
17,Cc1cc2nc(C(C)C)cc(NCC(c3ccccn3)N(C)C)n2n1 (stereo unspecified),15.65
18,CN(C)S(=O)(=O)N1CCC(Oc2cccnn2)CC1,154.7
19,O=S(=O)(c1cccs1)N1CCCCC1c1ccn[nH]1 (stereo unspecified),120.2
20,CC(NC(=O)NCCN1CCCCCC1=O)c1nncn1C (stereo unspecified),-0.9457
21,CC(C)(C)c1noc(CN2CCCC(CNS(N)(=O)=O)C2)n1 (stereo unspecified),-0.7485
22,CCCN1CCC(N(Cc2ncc(C)o2)C(C)=O)C1 (stereo unspecified),4.824

row,SMILES,Percent Effect [%]
1,CC(C)c1nc(C2CCCN(C(=O)c3ccc4[nH]cnc4c3)C2)no1 (stereo unspecified),1.919
2,O=C(Cc1ccco1)N1CCC2(CCOCC2COCC2CC2)CC1 (stereo unspecified),-44.1
3,Cn1cccc1C(=O)N1CCCC2(CCN(CCN3CCCC3)C2=O)C1.O=C(O)C(F)(F)F (stereo unspecified),-2.422
4,COCC(=O)N1CCCCC1c1nc(C)c2c(n1)N(CC1CC1)C(=O)C2 (stereo unspecified),105.7
5,CCCn1nc(C(=O)N(C)Cc2nnc3n2CCC3)ccc1=O,-34.52
6,COc1ccc(-c2cc(C3CCN(C(C)=O)CC3)ccn2)cc1,135.1
7,Cc1noc(C)c1CCCNC(=O)Nc1ccc2c(c1)CC(=O)N2,-4.957
8,CCC(=O)N(C)C1CCN(Cc2ncc(C)c(OC)c2C)CC1,9.191
9,CN1CCO[C@@H]2CN(S(=O)(=O)c3ccc(F)cc3)CC[C@@H]2C1.O=C(O)C(F)(F)F,-6.683
10,COc1ccc(OC)c(C2CCN(CC(C)(C)N3CCOCC3)C2)c1 (stereo unspecified),-1.124
11,COc1ccccc1CN(Cc1cccc(C)c1)C(=O)[C@@H](N)CC(=O)O,3.134
12,CCNC(=O)CS(=O)(=O)NC1CCC(C)CC1 (stereo unspecified),91.13
13,CCCc1nc(C(=O)N2C[C@H](CO)C[C@H](CN3CCOCC3)C2)cs1,-13.1
14,CCNc1ncc(C)c(-c2cnn(C)c2)n1,108.7
15,Cc1nn(C)c2nc(N(Cc3ccccc3)CC3CCCO3)sc12 (stereo unspecified),6.104
16,Cc1cccc2nc(CN3CCCC(C)C3)cc(=O)n12 (stereo unspecified),12.06
17,COc1cccc(CN2CCCCCC2c2cccs2)c1O (stereo unspecified),-12.69
18,Cc1ccc(OC2CCN(CCn3cncn3)CC2)cc1,-5.94
19,O=C(c1cnc(-c2ccco2)s1)N1CCCC1Cn1cccn1 (stereo unspecified),-5.367
20,O=C(O)C(F)(F)F.O=C(O)c1c(-c2cncnc2)ncc2c1CCN(CC1CCOC1)C2 (stereo unspecified),114.1
21,CCCNC(=O)CNC(=O)CC1CCCc2cc(OC)ccc21 (stereo unspecified),-20.04
22,CN(Cc1ccc2c(c1)OCO2)C(=O)c1ccc(C2CCCO2)s1 (stereo unspecified),-6.874
